Active and inactive are the calls of the source. Rule for the calls: active = hit-call score of the fitted dose curve at least 0.9, where 1 is the maximum; inactive = score below 0.9.

Read-out in this test: Vascular cell adhesion molecule 1 (VCAM1), VCAM1 (gene 7412)
Description: BSK_4H_VCAM1: BioMAP Diversity Plus: 4H Assay for Vascular cell adhesion molecule 1 (VCAM1) Biomarker Activity (AID 2283033).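 For outcome: cell-surface VCAM-1 protein measured by ELISA.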 The following applies: primary human endothelial cells (HUVEC); actives raise or lower the signal. In short, it runs like this: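 ELISA read-out of VCAM-1 on human umbilical vein endothelium 24 hours after chemical dosing; gain or loss of signal was fitted relative to DMSO, with sulforhodamine B staining of parallel cultures flagging overt cytotoxicity.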
As to `ClCC(Cl)CCl`, the result was inactive.
Regarding `CCOP(=S)(OCC)SCSP(=S)(OCC)OCC`, the result was inactive.
As to `CC(=O)C(Cl)C(=O)N(C)C` (stereo not drawn), the concentration at half-maximal activity (AC50) is 24.3 µM (active).
For `COc1cc(-c2ccc(N)c(OC)c2)ccc1N`, the result was inactive.
In the case of `O=C1C2(Cl)C3(Cl)C4(Cl)C(Cl)(Cl)C5(Cl)C3(Cl)C1(Cl)C5(Cl)C24Cl` (stereo not drawn), the AC50 was 8.36 µM (active).
With `CCOC(=O)/C=C(C)/C=C/C[C@@H](C)CCCC(C)C`, the AC50 was 30.6 µM (active).
Consider `CCOP(=S)(OCC)Oc1ccc(S(C)=O)cc1` (stereo not drawn), for which the outcome was inactive.
Same read-out and setting: the value for `ClC1(Cl)C2(Cl)C3(Cl)C4(Cl)C(Cl)(Cl)C5(Cl)C3(Cl)C1(Cl)C5(Cl)C24Cl` (stereo not drawn) was “inactive”; that for `CCC(=O)C(CC(C)N(C)C)(c1ccccc1)c1ccccc1` (stereo not drawn) was “inactive”.
Turning to `Cn1sc(Cl)cc1=O`, the AC50 was 20 µM (active).
With `Oc1cccc2cccnc12`, the concentration at half-maximal activity (AC50) is 1.96 µM (active).
On the same count and under the same terms, the value for `CC(C)(C)c1cc(O)ccc1O` was 23.2 µM (active).
In the case of `CCNc1nc(NC(C)(C)C)nc(SC)n1`, the result was inactive.
For `CC(C)c1ccc(CO)cc1`, the outcome was inactive.
Regarding `CC(C)(C)CC(C)(C)c1ccc(O)cc1`, the half-maximal activity concentration (AC50) is 7.98 µM (active).
With `CCN1CCC2(CC1)COc1cc3c(cc12)N(C(=O)c1ccc(-c2ccc(-c4nnc(C)o4)cc2C)cc1)CC3`, the AC50 was 27.8 µM (active).
As for `O=Cc1cccc(Oc2ccccc2)c1`, the result was inactive.
The same measure, in the same setting: the value for `Cc1ccccc1N` was “inactive”.
With `O=C(O)C(Cl)(Cl)Cl`, the outcome was inactive.
Turning to `O=c1[nH]c(=O)[nH]c(=O)[nH]1`, the outcome was inactive.
As to `O=[N+]([O-])c1ccc2c3c(cccc13)CC2`, the outcome was inactive.
Turning to `C=CC(=O)OCCCCCC(C)C`, the outcome was inactive.
Turning to `CCC(C)(C)c1ccc(O)c(C(C)(C)CC)c1`, the AC50 is 10.4 µM (active).
